DRD3 antagonist – blocks the human D3 dopamine receptor. D3R cells, DiscoveRx beta-arrestin luminescence, antagonist mode; hits give low values. max response, negative = inhibition, %. AID 652054. 360,000 compounds, 2.5% hits; in the data active = max response below about -50%; inconclusive = no clear call, values can overlap the other calls
Target sequence (P35462 whole entry, looked up): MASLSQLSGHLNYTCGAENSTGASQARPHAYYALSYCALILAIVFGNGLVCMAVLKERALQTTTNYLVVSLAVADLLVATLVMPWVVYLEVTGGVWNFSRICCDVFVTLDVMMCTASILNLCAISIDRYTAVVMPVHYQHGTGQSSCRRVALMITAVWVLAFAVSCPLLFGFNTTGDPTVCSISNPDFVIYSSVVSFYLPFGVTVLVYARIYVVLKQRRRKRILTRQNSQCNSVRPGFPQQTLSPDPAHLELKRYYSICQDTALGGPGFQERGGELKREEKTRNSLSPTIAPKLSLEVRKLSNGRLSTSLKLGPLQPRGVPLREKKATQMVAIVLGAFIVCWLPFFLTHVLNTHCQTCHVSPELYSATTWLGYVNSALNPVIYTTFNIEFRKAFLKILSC
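Cells plated overnight at 1500 cells/well, then exposed to library compounds with dopamine controls for 90 minutes at 37 degrees C. DiscoveRx reagent added for 30–60 minutes at room temperature; luminescence read, quantitative HTS format.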
GLP1R inv ag – inverse agonists of human GLP-1 receptor. P43220. HEK293 GLP-1R CRE-luciferase, luminescence, 24 h; GLP-1R form is constitutively active. Potency, µM (highest dose often 38.3 µM), actives largely listed as inhibitors. 410,000 compounds, 1.6% hits. AID 624417; also: nearly all actives have a fitted effect of over 55% in size
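Inverse agonism was detected as reduced cAMP-driven luciferase luminescence after 24 h compound treatment. The cells were HEK293 clones expressing constitutively active human GLP-1R with the reporter. Reporter-only and GPR119 cell lines served as counterscreen controls.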
DRD3 agonist – D3 dopamine receptor (human) agonism; P35462; 410,000 compounds, 0.58% hits; max activation, %; AID 652048; D3R DiscoveRx beta-arrestin cells, luminescence, 90 min; in the data active = max activation above about 30%
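Agonist-mode cell screen: cells plated at 1500/well and incubated overnight at 37 °C, then exposed to library compounds for 90 min at 37 °C. Detection reagent was added for 30–60 min at room temperature, and luminescence was read.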
GLP1R ag – GLP-1 receptor (human) agonism; HEK293 GLP-1R CRE-luciferase, luminescence, 4-6 h; cells express a hypersensitive GLP-1R form; P43220; AID 624172; Potency, µM (series often up to 45.6 µM), most hits filed as activators; 380,000 compounds, 0.007% hits
A number is an active result; 0 = inactive; ? = inconclusive; - = no result given. Sampled rows, rich in hits. Any-hit rate of the full collection: about 4.3%. Unless noted, calls follow the shape of the dose curve; as a rule, active = well fitted curve in the direction sought with a large enough effect; inconclusive = small, poorly fitted or top-dose-only effect, or another doubt; inactive = no such curve, though single readings can be large; an effect the other way counts as inactive or inconclusive.

SMILES	DRD3 antagonist	GLP1R inv ag	DRD3 agonist	GLP1R ag
CC(C)c1nn2c(=O)cc(COC(=O)c3ccc(NC(=O)COc4ccccc4)cc3)nc2s1	-	0	0	-
COc1ccc(-c2csc(NCc3ccco3)n2)cc1C	0	?	0	0
CCc1ccc(NC(=O)CCNS(=O)(=O)c2cccc3nonc23)cc1	-63.3	0	0	0
CCC1Nc2ncnc(N3CCOCC3)c2N(Cc2ccc(Br)cc2)C1=O (centres undefined)	0	0	0	0
OCCCn1c(-c2ccccc2)csc1=Nc1ccccc1	0	11µM	0	0
CC(=O)Nc1ccc(NC(=O)C2Cc3c(-c4ccco4)ccnc3O2)cc1 (centres undefined)	-61.0	0	0	0
COc1cc(OC)c(OC)cc1CN1CCN(c2ccccc2OC)CC1	-66	0	0	0
Cc1cc(C)c(S(=O)(=O)N/N=C/c2ccc3c(c2)OCO3)c(C)c1	-71	0	0	0
O=C(N/N=C/C=C\c1ccccc1[N+](=O)[O-])c1cccs1	-64	0	0	0
C/C(=N\NS(=O)(=O)c1ccc(C)c([N+](=O)[O-])c1)c1cc2ccccc2o1	-70	0	0	0
CCc1ccc(NC(=O)c2ccc(F)c(S(=O)(=O)NCCc3ccc(OC)c(OC)c3)c2)cc1	-	10µM	0	-
Cc1ccccc1Oc1cc(-n2ncc(Cl)c(Cl)c2=O)ncn1	-97	?	0	0
Cc1ccc(C(C(=O)NC2CCCC2)N(C(=O)Cc2cccs2)c2ccc(C)c(C)c2)o1 (centres undefined)	0	10µM	0	0
CN1CCN(c2ccc(CNC(=O)C3Cc4c(-c5cccc(F)c5)ccnc4O3)cc2)CC1 (centres undefined)	-56.1	0	0	0
Cc1nn(Cc2cccc(C(=O)NC34CC5CC(CC(C5)C3)C4)c2)c(C)c1Br	0	2.8µM	0	0
COC(=O)c1sccc1S(=O)(=O)N1CCN(c2ccccc2)CC1	-	0	0	0
O=C(NCCc1ccc(Cl)cc1)C1CCCN(S(=O)(=O)N2CCCCCC2)C1 (centres undefined)	0	5.62µM	0	0
O=c1c(-c2ccccc2)nc2ccccc2n1C(CCc1ccccc1)c1nc2ccccc2[nH]1 (centres undefined)	0	10µM	0	-
CN(C)CCCn1c(=S)[nH]c2ccccc2c1=O	0	0	0	0
COc1ccc(-c2nc3ccccc3s2)cc1NC(=O)c1cccc([N+](=O)[O-])c1C	-	0	0	-
COc1ccc(OC)c(NC(=O)c2nc(S(=O)(=O)Cc3ccc(F)cc3)ncc2Cl)c1	-	?	0	-
O=C(NC(CSCc1ccccc1)C(=O)N/N=C/c1ccc(O)cc1O)c1ccc([N+](=O)[O-])cc1 (centres undefined)	0	?	50	0
COc1ccc(NC(=O)c2oc3ccccc3c2NC(=O)COc2ccc(F)cc2)c(OC)c1	-	0	0	0
Cc1cc(N)c2cc(NC(=O)Nc3ccc4nc(C)cc(N)c4c3)ccc2n1	-	-	0	0
Cc1ccc2oc(C(=O)Nc3cccc(Cl)c3)cc(=O)c2c1	-	0	0	-
SMILES	DRD3 antagonist	GLP1R inv ag	DRD3 agonist	GLP1R ag
COc1cc(Cl)cc2c1Sc1ccccc1/C2=C/CCN(C)C	-76.8	?	0	0
Cc1ccc(S(=O)(=O)CC(CN2CCCCC2)N2CCCCC2)cc1 (centres undefined)	-68	0	0	0
OCc1cn(-c2ccccc2)nc1-c1ccc2c(c1)OCCO2	0	0	0	0
CCOc1cc(CNCc2ccncc2)cc(Br)c1OCc1ccc(F)cc1	0	10µM	0	0
Cc1nc2nc(SCC(=O)NC3CCC(C)CC3)nn2c(C)c1Cc1ccccc1 (centres undefined)	-	0	0	-
O=S1(=O)N[C@@H](Cc2ccccc2)COc2cc(N3CCN(Cc4ccccc4F)CC3)ccc21	0	?	0	0
O=C(NCc1ccccc1)C(=O)NCC(c1ccco1)N1CCOCC1 (centres undefined)	0	0	0	0
CC(C)CCN1C(=O)N(c2ccccc2)C(=O)C1CC(=O)Nc1ccc(Cl)cc1 (centres undefined)	-	10µM	0	-
COc1cc([N+](=O)[O-])ccc1NC(=O)N1CCC2(CC1)Nc1cc(F)ccc1-n1cccc12	-	11µM	0	-
COC(=O)c1ccc(NC(=O)CN(c2cccc(C(F)(F)F)c2)S(C)(=O)=O)cc1	-	?	0	-
CCOc1cccc(/C=N/N2C(C)CCCC2C)c1O (centres undefined)	0	0	0	0
CCOC(=O)c1c(CN2CCCCC2)oc2ccc(OC)cc12	?	?	0	0
Cc1ccsc1C(=O)N(c1nc2ccccc2s1)c1c(C)cccc1C	0	7.9µM	0	0
NNC(=O)CNC(c1ccccc1)c1cc(Br)ccc1NC(=O)c1cccc(Cl)c1 (centres undefined)	0	?	0	0
CCC(C)NC(=O)c1ccc2c(c1)nc1n2CCCCC1 (centres undefined)	-	0	0	-
COc1cc([N+](=O)[O-])cc(/C=N/NC(=O)CSc2nnc(-c3ccccc3)n2C)c1O	-51.9	0	0	0
CC(C)CCn1c(-c2nonc2N)nc2ccccc21	-51	2.2µM	0	0
CCN(CC)c1ccc(/C=C2/SC(=O)N(C(C)C)C2=O)o1	-91.4	?	0	0
CCC1CCCCN1CCCNC(=O)c1cn(CC(C)C)c(=O)c2cc(OC)c(OC)cc12 (centres undefined)	-68	0	0	0
Cc1nn(C)c(C)c1/C=C1/SC(=S)NC1=O	0	0	0	0
CCCCNCCOCCSc1ccc(Cl)cc1	-81	0	0	0
COc1nnc(-c2ccc(N3CCCCC3)c(NC(=O)c3ccc(C)cc3)c2)c2ccccc12	-	0	0	0
CN1CCN(C(=O)/C(=C\c2ccccc2)c2ccccc2)CC1	-55	0	0	0
CC1(C)SC2C(N3C(=O)C(c4ccccc4)NC3(C)C)C(=O)N2C1C(=O)O (centres undefined)	-	-	-	0
O=C(CN(C(=O)CNC(=O)c1cccs1)c1ccccc1F)NC1CCCC1	0	0	0	0
SMILES	DRD3 antagonist	GLP1R inv ag	DRD3 agonist	GLP1R ag
CSCCC(NC(=O)[C@H](Cc1c[nH]c2ccccc12)NC(=O)CNC(=O)[C@H](CCSC)NC(=O)[C@H](Cc1ccc(OS(=O)(=O)O)cc1)NC(=O)[C@@H](N)CC(=O)O)C(=O)N[C@@H](CC(=O)O)C(=O)N[C@@H](Cc1ccccc1)C(N)=O (some centres undefined)	-	-	-	0
Cc1ccc(S(=O)(=O)N2CCN(C(=O)c3c(C)nn(-c4ccccc4)c3Cl)CC2)cc1	-71	0	0	0
C=CCN(CC=C)CCOc1cccc(Oc2ccccc2)c1	-50	?	0	0
Cc1cccc[n+]1CC(=O)/C=C1\N(C)c2ccccc2C1(C)C	0	0	0	0
CCOC(=O)C1(N(CC)CC)Sc2cc(C)ccc2NC1=O (centres undefined)	0	6.3µM	0	0
CCc1ccc(N2CC(C(=O)N/N=C/c3cc([N+](=O)[O-])ccc3O)CC2=O)cc1 (centres undefined)	-62.9	?	0	0

Screens as filed in PubChem BioAssay.
